This is a sample that favours compounds with a hit; in the whole collection about 7.9% have one here.
NOMO-1 viab: STK33 inhibitor candidate reducing NOMO-1 cell viability; NOMO-1 AML viability, CellTiter-Glo luminescence, 72 h; inhibition, % (no concentration beside the values); actives 7.5% (n = 37,000); AID 2330; in the data active = inhibition above about 80%
MITF inhib: inhibitors of MITF; TRPM1 promoter luciferase, luminescence, 24 h; AID 2240; inhibition, % (test concentration not listed); actives 0.28% (n = 37,000); in the data active = inhibition above about 85%;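 note: human melanocyte line stably carrying TRPM1 promoter luciferase reporter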
Hedgehog inh: Sonic Hedgehog pathway inhibition; Shh-LIGHT2 Gli-luciferase reporter, 30 h; inhibition, % (no concentration beside the values); actives 2.1% (n = 22,000);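 active = mean inhibition across valid replicates above about 65%, limit read from the data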;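 note: pathway switched on by Shh-conditioned medium diluted 1 in 25 in low serum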
* marks the source's active call; other numbers are inactive results; . = no result shown.

SMILES	NOMO-1 viab	MITF inhib	Hedgehog inh
COc1cc(O)c(C(=O)/C=C/c2ccccc2)c(OC)c1	93*	-18	21
COc1cccc(/C=C/C(=O)O)c1C(C)C	2	-31	-32
COc1ccc(S(=O)(=O)N2CCC(C(=O)Nc3ccc(NC(C)=O)cc3)CC2)cc1OC	21	-9	.
C[C@@H]1CN([C@H](C)CO)C(=O)c2cc(NC(=O)Nc3ccc(C(F)(F)F)cc3)ccc2O[C@H]1CN(C)S(=O)(=O)c1ccccc1	52	-29	-9
COc1ccc(S(=O)(=O)N(C)CC(=O)Nc2cc(Cl)c(Cl)cc2Cl)cc1Cl	28	5	.
COc1cc(CC(C)C(C)Cc2ccc(O)c(OC)c2)ccc1O (stereo not given)	121*	47	-59
C[C@@H]1CN([C@H](C)CO)C(=O)Cc2cc(NC(=O)Nc3ccc(F)cc3)ccc2O[C@H]1CN(C)Cc1ccc(Oc2ccccc2)cc1	123*	5	-3
C[C@@H]1CN([C@H](C)CO)C(=O)Cc2cc(NC(=O)Nc3ccc(C(F)(F)F)cc3)ccc2O[C@@H]1CN(C)Cc1ccc(Cl)c(Cl)c1	79	3	21
COC(=O)C[C@H]1C(C)(C)C(=O)[C@@H]2CC3=C4CC(=O)O[C@@H](c5ccoc5)[C@]4(C)CCC3[C@@]1(C)C2=O (stereo not given in full)	-15	1	-15
C[C@@H]1CN([C@@H](C)CO)C(=O)c2cc(NC(=O)Nc3ccc(F)cc3)ccc2O[C@@H]1CN(C)C(=O)Nc1ccc(C(F)(F)F)cc1	105*	30	7
C[C@@H]1CN([C@H](C)CO)C(=O)c2cc(NC(=O)Cc3cn(C)c4ccccc34)ccc2O[C@@H]1CN(C)C(=O)Nc1ccc2c(c1)OCO2	5	0	-9
C[C@H](CO)N1C[C@H](C)[C@H](CN(C)Cc2ccc(C(=O)Nc3ccccc3N)cc2)Oc2ccc(NC(=O)Cc3ccccc3)cc2C1=O	104*	13	.
COc1ccc(OC)c(S(=O)(=O)Nc2ccc(C(N)=O)cc2)c1	1	-10	.
Cc1cccc(C)c1OCC(=O)Nc1cccc(NC(=O)c2ccco2)c1	24	18	.
C=C(C)C(=O)O[C@H]1CC(=C)C2C[C@H](O)[C@](O)(CO)C2[C@H]2OC(=O)C(=C)[C@H]12 (stereo not given in full)	119*	-11	-3
C[C@H]1CN([C@@H](C)CO)C(=O)c2cc(NC(=O)C3CCCCC3)ccc2O[C@@H]1CN(C)Cc1ccc(Oc2ccccc2)cc1	21	14	.
O=C(COc1ccccc1Cl)Nc1ccc([N+](=O)[O-])cc1O	30	4	.
COc1cc(-c2c(C#N)c(SCC#N)nc(N)c2C(=O)OC(C)C)cc(OC)c1OC	2	15	3
CC(C)c1ccccc1Oc1coc2cc(OCC(=O)Nc3ccccc3F)ccc2c1=O	28	-4	.
Cc1cc(Br)c(NC(=O)CSc2nnc(N)s2)cc1C	-21	-35	.
Cc1cccc(Oc2coc3cc(OCC(=O)Nc4ccccc4C(F)(F)F)ccc3c2=O)c1	23	-8	.
Cc1nn(C(C)(C)C)c(OC(=O)c2cccc(Br)c2)c1S(=O)(=O)c1ccccc1	119*	52	.
CCC(Sc1n[nH]c(N)n1)C(=O)Nc1ccc(C)cc1C (stereo not given)	12	3	.
COC(=O)C1=C(C)NC(C)=C(C(=O)OCCCN2CCC(c3ccccc3)(c3ccccc3)CC2)C1c1cccc([N+](=O)[O-])c1 (stereo not given)	120*	110*	72*
C[C@H]1CN([C@@H](C)CO)C(=O)c2cccc(NC(=O)Nc3ccc4c(c3)OCO4)c2O[C@@H]1CN(C)Cc1ccc(C(=O)Nc2ccccc2N)cc1	127*	3	.
SMILES	NOMO-1 viab	MITF inhib	Hedgehog inh
COc1ccc(S(=O)(=O)N(C)C[C@@H]2Oc3ccc(NC(=O)Nc4ccc(C(F)(F)F)cc4)cc3C(=O)N([C@H](C)CO)C[C@H]2C)cc1	113*	24	11
Nc1cc(-c2ccccc2)ccc1O	63	-1	.
C[C@@H]1CN([C@H](C)CO)C(=O)c2cc(NS(=O)(=O)c3ccc(Cl)cc3)ccc2O[C@@H]1CN(C)Cc1ccc(Cl)c(Cl)c1	90*	50	42
C[C@H]1CN([C@@H](C)CO)C(=O)c2cc(NS(=O)(=O)c3ccccc3)ccc2O[C@@H]1CN(C)Cc1ccc(-c2ccccc2)cc1	87*	14	-3
O=S1(=O)CC=C(Sc2ccccc2)C1	-1	-23	-33
Cc1noc(C)c1NC(=O)Nc1ccc2c(c1)C(=O)N([C@@H](C)CO)C[C@@H](C)[C@@H](CN(C)S(=O)(=O)c1ccc(F)cc1)O2	-2	-5	.
